# In PubChem BioAssay (Tox21):
# Inconclusive results are not listed. Where a call stands in place of a potency, no number is given. The source made the active and inactive calls. Unless noted, calls come from the whole dose curve; as a rule, active = well fitted curve in the direction sought with a large enough effect in the repeat runs; inconclusive = weak or mixed curves; inactive = no such curve, though single readings can be large; an effect the other way counts as inactive or inconclusive.
# Experiments:
# [1] = qHTS assay to identify small molecule antagonists of the retinoid acid receptor (RAR) signaling pathway - cell viability counter screen (AID 1159551); settings: C3RL4 cells viability, ATP luminescence (CellTiter-Glo), 6 h; series mostly up to 92.4 µM; note: nearly all actives have a fitted effect of over 35% in size; note: potency is the fitted concentration of half-maximal effect
# In short: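 Cells (C3RL4) are plated, incubated overnight, dosed with compound in DMSO, then given retinol at 1 uM final. After 6 h at 37 C, CellTiter-Glo is added and luminescence read following 30 min at room temperature.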
# [2] = qHTS assay to identify small molecule antagonists of the retinoic acid receptor (RAR) signaling pathway (AID 1159552; note: nearly all actives have a fitted effect of over 50% in size; note: potency is the fitted concentration of half-maximal effect); settings: C3RL4 RARE luciferase reporter, retinol-stimulated, 6 h; series mostly up to 92.4 µM
# In short: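 Overnight-plated C3RL4 reporter cells get compound, then retinol to 1 uM final; plates sit 6 hr at 37 C, 5% CO2. A luciferase reagent is added and light output recorded after 30 min at room temperature.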
# [3] = qHTS assay to identify small molecule agonists of the retinoic acid receptor (RAR) signaling pathway (AID 1159553); settings: C3RL4 RARE luciferase reporter, agonist, 6 h; series mostly up to 73.3 µM; note: potency is the fitted concentration of half-maximal effect
# In short: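 Seed C3RL4 reporter cells at 1,000 per well and incubate overnight at 37 C. Add compounds in DMSO, incubate 6 hr. Add luciferase reagent, wait 30 min at room temperature, read luminescence.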
# [4] = qHTS assay to identify small molecule antagonists of the estrogen related receptor (ERR) signaling pathway from Tox21 library - cell viability counter screen (AID 1224834); settings: ERR reporter cells viability, CellTiter-Fluor, 17.5 h; series mostly up to 92.4 µM; note: nearly all actives have a fitted effect of over 30% in size; note: potency is the fitted concentration of half-maximal effect
# In short: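 ERR cells, 2,000/well; 6 h settle at 37 C/5% CO2; pin-tool compound transfer in DMSO; 17.5 h at 37 C; CellTiter-Fluor, 30 min; fluorescence intensity.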
# [5] = qHTS assay to identify small molecule agonists of the RXR signaling pathway - cell viability counter screen (AID 1159529); settings: RXR-alpha-bla HEK293T viability, CellTiter-Glo, 16 h; series mostly up to 76.8 µM;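 note: HEK 293T cells carrying an RXR-alpha UAS beta-lactamase reporter; nearly all actives have a fitted effect of over 50% in size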
# In short: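 Tox21 10K compounds were tested for cytotoxicity against GeneBLAzer RXR-alpha HEK 293T cells grown in 2% charcoal-stripped FBS. Exposure lasted 16 hr at 37 C, 5% CO2; viability read by CellTiter-Glo luminescence.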
# [6] = qHTS assay to identify small molecule antagonists of the estrogen related receptor (ERR) signaling pathway (AID 1224819; note: nearly all actives have a fitted effect of over 50% in size); settings: ERR reporter cell line, luciferase inhibition; series mostly up to 46.1 µM
# In short: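 qHTS in ERR cells, 2,000/well, 1536 format. Cpd (DMSO) added after 6 h settle, 18 h 37 C. One-Glo luminescence, 30 min RT.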
# [7] = qHTS assay to identify small molecule agonists of the estrogen related receptor (ERR) signaling pathway (AID 1224820); settings: ERR reporter cell line, luciferase agonist mode; series mostly up to 46.1 µM
# In short: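 After 6 h plating (2,000 cells/well) and 18 h compound treatment at 37 C, ERR cells were lysed with One-Glo and luminescence read after 30 min at room temperature.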
# [8] = system: estrogen-related receptor alpha (ERRalpha) with PGC-1alpha coactivator, human; assay: qHTS assay to identify small molecule antagonists of the estrogen related receptor signaling pathway with the pleiotropic PPARgamma coactivator (PGC) (AID 1224821; calls by dose curve;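 note: lower luminescence signal means antagonism of PGC/ERR signalling; nearly all actives have a fitted effect of over 50% in size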); settings: ERR/PGC reporter cell line, luciferase, antagonist mode; series mostly up to 46.1 µM
# In short: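 Luminescence from One-Glo luciferase reagent (30 min, room temperature) measured after 18 h compound treatment at 37 °C. Cells carry the PGC/ERR reporter and were seeded 6 h prior to dosing.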
# [9] = qHTS assay to identify small molecule antagonists of the estrogen related receptor signaling pathway with the pleiotropic PPARgamma coactivator (PGC) cell viability counter screen (AID 1224822;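 note: viability read after 17.5 h compound exposure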); settings: ERR/PGC reporter cell line viability counter screen; series mostly up to 46.1 µM
# In short: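 Multiplexed viability counter screen run in PGC/ERR cells treated with compounds for 17.5 h at 37 C; live-cell protease signal measured by CellTiter-Fluor fluorescence.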
# [10] = qHTS assay to identify small molecule agonists of the estrogen related receptor signaling pathway with the pleiotropic PPARgamma coactivator (PGC) (AID 1224823); settings: ERR/PGC reporter cell line, luciferase agonist mode; series mostly up to 46.1 µM
# In short: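 Luminescence from One-Glo reagent (30 min, room temperature) was read after 18 h compound treatment at 37 C of PGC/ERR cells plated 6 h beforehand; compounds delivered in DMSO by pin tool.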
smiles,measurement,setting,value
CC(C)(O)c1coc(S(=O)(=O)NC(=O)Nc2c3c(cc4c2CCC4)CCC3)c1,Potency,[1],inactive
same,Potency,[2],inactive
CN(C)CC/C=C1\c2ccccc2Sc2ccc(Cl)cc21,Potency,[2],29.8 µM (active)
CC[C@H]1OC(=O)[C@H](C)[C@@H](O[C@H]2C[C@@](C)(OC)[C@@H](O)[C@H](C)O2)[C@H](C)[C@@H](O[C@@H]2O[C@H](C)C[C@H](N(C)C)[C@H]2O)[C@](C)(O)C[C@@H](C)CN(C)[C@H](C)[C@@H](O)[C@]1(C)O,Potency,[1],inactive
same,Potency,[3],inactive
same,Potency,[4],inactive
CS(=O)(=O)c1ccc([C@@H](C[C@H]2CCC(=O)C2)C(=O)Nc2cnccn2)cc1Cl,Potency,[5],inactive
same,Potency,[4],inactive
CN=C(N)NC(=O)Nc1c(C)cccc1C,Potency,[5],inactive
same,Potency,[4],inactive
N[C@@H](Cc1cc(I)c(O)c(I)c1)C(=O)O,Potency,[5],inactive
same,Potency,[3],inactive
O=C(O)c1cccc(C[C@@H]2COc3ccc(OCc4nc5cc(F)ccc5s4)cc3[C@@H]2O)c1,Potency,[5],inactive
same,Potency,[4],inactive
COc1ccc(/C=C/C(=O)c2ccc(OC)cc2OC)cc1,Potency,[2],inactive
same,Potency,[3],29.8 µM (active)
same,Potency,[4],inactive
CCCCCCCCCCCCCC(=O)OCC(O)CO (configuration not stated),Potency,[2],inactive
same,Potency,[3],inactive
same,Potency,[4],inactive
O=C(CCS)OCC(COC(=O)CCS)(COC(=O)CCS)COC(=O)CCS,Potency,[4],inactive
O=[N+]([O-])C1(Br)COCOC1,Potency,[2],43.3 µM (active)
CCCCCCCC/C=C\CCCCCCCC(=O)OCCO,Potency,[1],inactive
same,Potency,[3],inactive
same,Potency,[4],inactive
O=C(/C=C/c1ccc([N+](=O)[O-])cc1)c1ccccc1,Potency,[2],inactive
same,Potency,[3],30.7 µM (active)
same,Potency,[4],54.6 µM (active)
CNCc1ccc(NC(=O)c2c[nH]c3c2C(=O)CCC3)cc1,Potency,[2],inactive
same,Potency,[4],inactive
C/C(C=O)=C\c1ccccc1,Potency,[5],inactive
same,Potency,[3],inactive
same,Potency,[4],inactive
CO[C@@H]1[C@@H](OC)[C@H](C)[C@@](O)(CC(=O)O)O[C@H]1[C@H](C)[C@H]1O[C@@]2(CC[C@@](C)([C@H]3CC[C@@](C)([C@@H]4O[C@@H]([C@H]5O[C@](C)(O)[C@H](C)C[C@@H]5C)C[C@@H]4OC4C[C@H](OC)[C@@H](OC)[C@H](C)O4)O3)O2)C[C@H](O)[C@H]1C (some centres not stated),Potency,[4],0.944 µM (active)
CC/C=C\C/C=C\C/C=C\CCCCCCCC(=O)OCC,Potency,[1],inactive
same,Potency,[2],inactive
Nc1ccc(NC(=O)c2ccc(N)cc2)cc1,Potency,[1],inactive
same,Potency,[2],inactive
same,Potency,[4],inactive
C[C@@H]1[C@H](O)[C@@H](C)/C=C/C=C\C=C\C=C\C=C\C=C\C=C\[C@H](O[C@@H]2O[C@H](C)[C@@H](O)[C@H](N)[C@@H]2O)C[C@@H]2O[C@](O)(C[C@@H](O)C[C@@H](O)[C@H](O)CC[C@@H](O)C[C@@H](O)CC(=O)O[C@H]1C)C[C@H](O)[C@H]2C(=O)O (stereo in doubt),Potency,[1],inactive
same,Potency,[2],inactive
O=C(Oc1ccccc1)c1ccc2ccccc2c1O,Potency,[1],inactive
same,Potency,[2],inactive
same,Potency,[3],0.864 µM (active)
same,Potency,[4],inactive
CCCCCCCCCCCC(=O)OCC(O)CO (configuration not stated),Potency,[1],inactive
same,Potency,[2],inactive
same,Potency,[3],inactive
same,Potency,[4],inactive
Cc1cn([C@H]2C[C@H](F)[C@@H](CO)O2)c(=O)[nH]c1=O,Potency,[5],inactive
same,Potency,[3],inactive
same,Potency,[4],inactive
SCCc1cnccn1,Potency,[1],inactive
same,Potency,[4],inactive
O=C(Nc1ccc(C(=O)O)c(O)c1)c1ccccc1,Potency,[5],inactive
same,Potency,[4],inactive
CCN(Cc1cccc(S(=O)(=O)O)c1)c1ccc(C(=C2C=CC(=[N+](CC)Cc3cccc(S(=O)(=O)O)c3)C=C2)c2ccc(O)cc2S(=O)(=O)[O-])cc1,Potency,[1],14.8 µM (active)
same,Potency,[2],9.32 µM (active)
same,Potency,[4],16.6 µM (active)
O=NN(CCCl)C(=O)NCCCl,Potency,[5],inactive
same,Potency,[6],inactive
same,outcome,[7],inactive
same,Potency,[8],inactive
same,outcome,[9],inactive
same,outcome,[10],inactive
Nc1ccc(N=Nc2ccc(N)cc2)cc1,Potency,[1],inactive
same,Potency,[2],inactive
same,Potency,[3],0.863 µM (active)
CC(C)CC(O)CC(C)C,Potency,[1],inactive
same,Potency,[2],inactive
same,Potency,[3],inactive
COc1ccc(C(=O)NCc2ccc(OCCN(C)C)cc2)cc1OC,Potency,[5],inactive
same,Potency,[4],inactive
CCN(CC)c1ccc(C(=C2C=CC(=[N+](CC)CC)C=C2)c2ccc(S(=O)(=O)O)cc2S(=O)(=O)[O-])cc1,Potency,[1],15.4 µM (active)
same,Potency,[2],24.3 µM (active)
same,Potency,[4],21.7 µM (active)
Cc1ccc(Nc2c(F)cccc2Cl)c(CC(=O)O)c1,Potency,[4],inactive
